Mtb hypoxia rep – reduces hypoxia-regulated biosensor signal in M. tuberculosis; M. tuberculosis hypoxia-regulated fluorescent reporter, fluorescence; fluorescence inhibition, % (test concentration not listed); actives 0.1% (n = 300,000); AID 1159583; in the data active means fluorescence inhibition mostly above about 23%, no sharp cut-off; inactive means mostly below about 17%
TcdB inh – TcdB glycohydrolase inhibition; P18177; TcdB glycohydrolase enzymatic assay, plate reader; inhibition, % at 9.99 µM; actives 0.24% (n = 350,000); AID 652162; in the data active means inhibition above about 10%
ugtP null kill – growth inhibition of S. aureus ugtP deletion strain. S. aureus RN4220 ugtP deletion, OD600 growth, 16 h. growth inhibition, % (test concentration not listed). actives 0.54% (n = 330,000); in the data active means growth inhibition above about 68%;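 further: plate controls were untreated wells for no effect and antibiotic for full effect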
Y pestis TopoI – Y. pestis Topo-I inhibition via cleavage products. Y. pestis Topo-I cleavage product accumulation, plate reader. activity, % at 10 µM. actives 0.064% (n = 360,000); in the data active means activity above about 50%, passing the limit was not always enough
BioA inh – inhibitors of Mycobacterium tuberculosis BioA enzyme | actives 0.096% (n = 360,000) | purified M. tuberculosis BioA enzyme, plate reader | AID 602481 | inhibition, % at 9.99 µM; in the data active means inhibition above about 40%
Sa RN4220 lethal – S. aureus RN4220 growth inhibition; OD600, 16 h; actives 0.33% (n = 330,000); AID 1259311; inhibition, % (concentration not given with the values); in the data active means inhibition above about 85%;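 further: plate controls were untreated cells for no effect and reference antibiotic for full effect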
Starred values were filed as active, the others as inactive; nt = no result shown. This is a sample that favours compounds with a hit; in the whole collection about 0.75% have one here.

SMILES	Mtb hypoxia rep	TcdB inh	ugtP null kill	Y pestis TopoI	BioA inh	Sa RN4220 lethal
Oc1c(C(c2ccccc2)N2CCOCC2)ccc2ccccc12 (centres undefined)	15	1	87*	-12	-1	25
Cc1ccc(-c2nc3c(Cl)cc(Cl)cc3c(=O)n2O)cc1	-3	-1	99*	3	2	99*
O=[N+]([O-])c1cc(Cl)c(O)c2ncccc12	4	-1	98*	4	nt	99*
CC(C)OC(=O)C(=O)NNc1ccccc1	-5	15*	3	0	1	-3
CCCCC(=O)NNC(=S)NC(=O)c1ccc(C)cc1	11	2	10	8	nt	37
COc1ccc(C=O)cc1C1=CC(=O)CC(c2ccc(Cl)cc2)C1 (centres undefined)	-1	nt	-5	nt	nt	-4
O=C1NC(=O)N(c2ccc3c(c2)OCO3)C(=O)/C1=C/c1ccc(N2CCCCC2)o1	20	nt	-6	4	-18	-14
Cc1c(C(=O)NC(=S)Nc2ccccc2N2CCCC2)cccc1[N+](=O)[O-]	1	-1	96*	6	nt	9
O=C(NN=Cc1ccc(Cl)cc1Cl)C(=O)NC1CC1	8	nt	7	nt	nt	4
CCOc1cc(C(=O)NN=C(C)Cc2ccc(OC)cc2)cc(OCC)c1OCC	9	nt	7	nt	nt	2
CC(=O)Nc1ccc(NC2=CC(=O)CC(C)(C)C2)cc1	nt	nt	1	4	-1	0
Cc1ccc(N/N=C/c2c(O)n(-c3ccccc3)c(=O)[nH]c2=O)cc1	1	14*	-4	0	0	2
C[N+](C)=C1SCC(C)(C=NO)S1 (centres undefined)	-11	nt	-2	nt	nt	2
O=C(Nc1ccc(F)cc1F)Nc1csc2ccccc12	6	-1	-45	-17	0	-3
Cc1ccc(NCCN(C)C)c2c(=O)c3cc(O)ccc3sc12	nt	21*	nt	-46	nt	nt
CCCCNC(=S)NN=Cc1sccc1C	15	nt	12	nt	nt	2
CC(=NNC(=O)Cc1c(C)[nH][nH]c1=O)c1ccc2ccccc2c1	9	nt	1	nt	nt	5
CC(=NNC(=O)c1nc(C)cc(C)n1)c1ccccc1	nt	nt	6	nt	nt	1
CC(=O)OCC1=C(C(=O)O)N2C(=O)[C@@H](NC(=O)CSc3ccncc3)[C@H]2SC1	nt	0	99*	15	-1	100*
O=C(CCl)N1c2ccccc2Sc2c1ccc1ccccc21	nt	2	100*	15	0	94*
Cc1cccc(-c2nnc(SCC#N)n2Cc2ccccc2)c1	8	nt	6	-2	15	4
CCCCCOC(=O)C1C2C=C[C@]3(CN(CCCOC)C(=O)C13)O2 (some centres undefined)	8	nt	-5	nt	nt	5
Cc1ccc(C(=O)OCC(=O)Nc2ccccc2)cc1S(=O)(=O)N1CCCCC1	35*	3	-5	20	0	3
CC(C(=O)CC(=O)OC(C)(C)C)C(O)c1c(F)cccc1Cl (centres undefined)	5	nt	4	nt	nt	7
CC1CN(c2nc3ccccc3cc2-c2ccccc2)CC(C)O1 (centres undefined)	14	-1	91*	30	nt	-7
SMILES	Mtb hypoxia rep	TcdB inh	ugtP null kill	Y pestis TopoI	BioA inh	Sa RN4220 lethal
Cc1cc(C)c(C2=CC(=O)CC(c3ccc4c(c3)OCO4)C2)c(C)c1 (centres undefined)	5	nt	2	nt	nt	0
CC(=O)C1=CCC(c2ccc(C)cc2)N(S(=O)(=O)c2ccc(C)cc2)C1 (centres undefined)	nt	12*	nt	nt	-2	nt
COc1ccc(NC(=O)Cc2ccccc2)cn1	-7	3	1	-2	2	2
COc1cccc(C2=CC(=O)CC(c3ccc(F)cc3)C2)c1 (centres undefined)	13	nt	-11	nt	nt	3
Cc1c(-n2cc(C(=O)O)c(=O)c3cc(F)c(N4CCCC4)c(F)c32)c(=O)n(-c2ccccc2)n1C	2	nt	-2	-3	-1	-2
CCCOc1ccc(C(O)=C2C(=O)C(=O)N(CCN(C)C)C2c2ccco2)cc1 (centres undefined)	13	nt	1	nt	nt	2
CN1CCN(CC(=O)Nc2cc(N(C)C)nc3ccccc23)CC1	12	13*	2	-14	nt	4
O=C(Nc1ccc(F)c(Cl)c1)Nc1csc2ccccc12	8	0	100*	2	0	100*
Cc1ccc(/C=C/C(=O)N2CCC(Cc3ccccc3)CC2)cc1	3	nt	-5	51*	nt	2
C#CCOCCOCCOCCNc1nc(N2CCN(C(=O)Cn3cc(CCO)nn3)CC2)nc(N2CCN(C(=O)C(Cc3ccc(O)cc3)n3cc(CCO)nn3)CC2)n1 (centres undefined)	12	nt	7	nt	nt	5
O=C(/C=C(\c1ccccc1)n1cncn1)c1ccccc1	-10	1	5	-4	nt	2
COc1cc(/C=N/NC(=O)CCN2CCCCC2)ccc1O	nt	10*	nt	-6	nt	nt
CSc1nc(N2CCOCC2)c2sccc2n1	-1	0	15	7	nt	7
CCC[C@@H](CN1CCC[C@H]1CN1C(N)=NC[C@H]1CC(C)C)N1C[C@@H](Cc2ccccc2)N(CCCC2CCCC2)C1=N	nt	1	101*	13	0	100*
O=C(C#Cc1cccc([N+](=O)[O-])c1)c1ccccc1	3	nt	98*	4	5	75
O=C(CSc1nnc(-c2ccccc2)c(-c2ccccc2)n1)Nc1ccc(Br)cn1	16	0	88*	30	nt	1
COc1nc(SC)nc(Cl)c1Cc1ccc(OC(C)C)cc1	6	-1	92*	22	nt	-7
CC(C)NC(=O)N1CC[C@@H]2[C@H]1c1cc(-c3ccc(F)cc3)ccc1N(C)[C@@H]2CO	nt	0	nt	nt	nt	nt
CC(C)(C)N1C(=O)c2ccc(C(=O)Nc3ccc(O)cc3)cc2C1=O	-6	22*	0	10	5	-4
O=C(O)c1cc(NS(=O)(=O)c2ccc(NC3CCCCC3)c([N+](=O)[O-])c2)cc(C(=O)O)c1	8	13*	-1	1	nt	7
COc1ccc(-c2nn(-c3ccccc3)cc2C(=O)NN=Cc2ccc([N+](=O)[O-])o2)cc1	-4	nt	100*	nt	nt	97*
C/C(C=NNC(=O)c1cc(-c2cccn2C)n[nH]1)=C\c1ccccc1	13	nt	37	nt	nt	21
CCOC(=O)OC(C)OC(=O)C1N2C(=O)C(NC(=O)C(N)c3ccccc3)C2SC1(C)C (centres undefined)	2	nt	100*	nt	nt	101*
Cc1nc2ccccn2c1C(=O)NN=Cc1ccc([N+](=O)[O-])o1	-5	nt	82	nt	nt	98*
COc1ccc(CCNC(=O)c2cc(-c3ccccn3)nc3ccccc23)cc1	30*	1	1	34	0	3
CCNC(=O)C[C@H]1CC[C@@H]2[C@H](COc3ccc(NC(C)=O)cc3C(=O)N2C)O1	nt	12*	nt	nt	-4	nt

From PubChem BioAssay
